Among the data in PubChem BioAssay (NCI) are growth inhibition values, retold here.

Test [1] is described as follows: NCI Yeast Anticancer Drug Screen. Data for the rad50 strain (AID 155).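 Note: 0% = growth of vehicle-only cultures of the same strain.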 As to conditions: S. cerevisiae rad50 strain growth inhibition, hits give high values. The method in brief: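 Cells are treated with compound, grown, and their growth is then scored against vehicle-only cultures of the same repair-deficient yeast strain.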
A short description of test [2]: NCI Yeast Anticancer Drug Screen. Data for the mec2-1 strain (AID 157). As to conditions: S. cerevisiae mec2-1 strain, hits give high values. The method in brief:
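Using mec2-1 yeast: add compound, measure growth, express inhibition versus vehicle-treated cultures.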

Test [3] in a line: NCI Yeast Anticancer Drug Screen. Data for the sgs1 mgt1 strain (AID 161).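 Note: 0% = growth of cultures given vehicle only.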 As to conditions: S. cerevisiae sgs1 mgt1 strain, hits give high values. A digest of the protocol: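 Yeast cells carrying a defined DNA-repair defect were exposed to test compounds. Growth inhibition was measured relative to vehicle-treated controls.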
The nature of test [4]: NCI Yeast Anticancer Drug Screen. Data for the cln2 rad14 strain (AID 165).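 Note: 0% = growth equal to vehicle treated cultures.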 As to conditions: S. cerevisiae cln2 rad14 strain, hits give high values. A digest of the protocol: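 Yeast strain cln2 rad14, bearing defects in cell cycle control and DNA repair, serves as the test system; values reflect growth inhibition compared with vehicle.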
Test [5] is described as follows: NCI Yeast Anticancer Drug Screen. Data for the bub3 strain (AID 167). The following applies: S. cerevisiae bub3 mutant strain, hits give high values. A digest of the protocol: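 Part of a panel of yeast mutants defective in DNA damage repair or cell cycle regulation. Each strain is grown with compound, and inhibition is calculated relative to solvent-treated cultures.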

The nature of test [6]: NCI Yeast Anticancer Drug Screen. Data for the mlh1 rad18 strain (AID 175). As to conditions: S. cerevisiae mlh1 rad18 strain growth inhibition, hits give high values. A digest of the protocol: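 Steps: expose repair-defective yeast to compound; measure growth; express inhibition against vehicle-treated controls.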
Setting [7] is: at 5.0 µM (retest, dose inferred, filed as 0.5).
Setting [8] is: at 50.0 µM (retest, dose inferred, filed as 5.0).

Molecules are shown by their SMILES. About 79,000 compounds went through this panel and 15% of them were active in at least one assay; those are over-represented in the sample as a whole. A number with no mark means an inactive call. The source made the active and inactive calls. Cut-off read from the data, not from the text of the source: active = growth inhibition above about 70%; inactive = the rest.

For `CCCCCCCCCCCCCCCCCC[S+](C)CC` (stereo not given), the growth inhibition is 97% (active) in test [1] (setting [7]); 94% (active) in test [1] (setting [8]); 90.2% (active) in test [1] (at 50.0 µM); 99% (active) in test [2] (setting [7]); 98% (active) in test [2] (setting [8]); 92.9% (active) in test [2] (at 50.0 µM). Also, the growth inhibition in test [3] (setting [7]) was 99% (active); in test [3] (setting [8]) it was 99% (active); in test [3] (at 50.0 µM) it was 92.9% (active); in test [4] (setting [7]) it was 98% (active); in test [4] (setting [8]), 98% (active); in test [4] (at 50.0 µM) it was 91.6% (active). The growth inhibition in test [5] (setting [7]) is 99% (active); in test [5] (setting [8]) it was 98% (active); in test [5] (at 50.0 µM) it was 91.5% (active); in test [6] (setting [7]) it was 98% (active); in test [6] (setting [8]), 97% (active); in test [6] (at 50.0 µM), 90.3% (active).

Regarding `CN(C)CCSC1=Nc2ccc(Cl)cc2C(c2ccccc2Cl)N(C)C1` (stereo not given), the growth inhibition in test [1] (setting [7]) is 8%; in test [1] (setting [8]), 80% (active); in test [1] (at 50.0 µM), 96.7% (active); in test [2] (setting [7]), 3%; in test [2] (setting [8]), 47%; in test [2] (at 50.0 µM), 95.7% (active). The growth inhibition in test [3] (setting [7]) is 3%; in test [3] (setting [8]), 78% (active); in test [3] (at 50.0 µM) it was 88.3% (active); in test [4] (setting [7]), 4%; in test [4] (setting [8]), 27%; in test [4] (at 50.0 µM), 80.2% (active). Also, the growth inhibition in test [5] (setting [7]) is 0%; in test [5] (setting [8]), 82% (active); in test [5] (at 50.0 µM), 97% (active); in test [6] (setting [7]), 10%; in test [6] (setting [8]), 84% (active); in test [6] (at 50.0 µM), 95.8% (active).

Consider `CC(C)Nc1ccc(Nc2ccc(NC(C)C)cc2)cc1`, for which the growth inhibition in test [1] (setting [7]) is 0%; in test [1] (setting [8]) it was 81% (active); in test [1] (at 50.0 µM), 65.7%; in test [2] (setting [7]), -21%; in test [2] (setting [8]), 74% (active); in test [2] (at 50.0 µM), 97% (active). The growth inhibition in test [3] (setting [7]) is -1%; in test [3] (setting [8]) it was 59%; in test [3] (at 50.0 µM) it was 48%; in test [4] (setting [7]) it was -10%; in test [4] (setting [8]) it was 73% (active); in test [4] (at 50.0 µM) it was 92.9% (active). Moreover, the growth inhibition in test [5] (setting [7]) is -7%; in test [5] (setting [8]), 80% (active); in test [5] (at 50.0 µM) it was 92.5% (active); in test [6] (setting [7]), -15%; in test [6] (setting [8]), 51%; in test [6] (at 50.0 µM) it was 92.3% (active).

As to `CC(=O)Nc1ccc(C(=O)CCl)cc1`, the growth inhibition in test [1] (setting [7]) was 98% (active); in test [1] (setting [8]), 98% (active); in test [1] (at 50.0 µM), 76.3% (active); in test [2] (setting [7]), 96% (active); in test [2] (setting [8]) it was 99% (active); in test [2] (at 50.0 µM), 51.7%. The growth inhibition was 98% (active) in test [3] (setting [7]); 99% (active) in test [3] (setting [8]); 99% (active) in test [3] (at 50.0 µM); 87% (active) in test [4] (setting [7]); 93% (active) in test [4] (setting [8]); 51.6% in test [4] (at 50.0 µM). Besides, the growth inhibition in test [5] (setting [7]) was 99% (active); in test [5] (setting [8]), 99% (active); in test [5] (at 50.0 µM), 7.6%; in test [6] (setting [7]), 98% (active); in test [6] (setting [8]), 99% (active); in test [6] (at 50.0 µM), 94.7% (active).

On to `CCCCN(CCCC)CCCCCCCCCCO`, for which the growth inhibition in test [1] (setting [7]) is -2%; in test [1] (setting [8]), -2%; in test [1] (at 50.0 µM) it was 45.4%; in test [2] (setting [7]) it was -1%; in test [2] (setting [8]), 1%; in test [2] (at 50.0 µM), 36.2%. Also, the growth inhibition was 1% in test [3] (setting [7]); 1% in test [3] (setting [8]); 52.6% in test [3] (at 50.0 µM); 2% in test [4] (setting [7]); 0% in test [4] (setting [8]); 4.2% in test [4] (at 50.0 µM). In addition, the growth inhibition was 3% in test [5] (setting [7]); 7% in test [5] (setting [8]); 70% (active) in test [5] (at 50.0 µM); -1% in test [6] (setting [7]); -1% in test [6] (setting [8]); 25.4% in test [6] (at 50.0 µM).

Take `CCCCCCCCCCCCCCCC[N+]1(C)CCCC1c1cccnc1` (stereo not given): the growth inhibition in test [1] (setting [7]) is 93% (active); in test [1] (setting [8]), 99% (active); in test [1] (at 50.0 µM), 14.3%; in test [2] (setting [7]), 90% (active); in test [2] (setting [8]), 99% (active); in test [2] (at 50.0 µM), 55.5%. Also, the growth inhibition in test [3] (setting [7]) is 99% (active); in test [3] (setting [8]) it was 99% (active); in test [3] (at 50.0 µM), 40.8%; in test [4] (setting [7]), 70% (active); in test [4] (setting [8]), 99% (active); in test [4] (at 50.0 µM), 1.5%. The growth inhibition is 96% (active) in test [5] (setting [7]); 99% (active) in test [5] (setting [8]); 99% (active) in test [5] (at 50.0 µM); 89% (active) in test [6] (setting [7]); 99% (active) in test [6] (setting [8]); 68.8% in test [6] (at 50.0 µM).

As for `O=[N+]([O-])CC(O)c1ccccc1` (stereo not given), the growth inhibition was 4% in test [1] (setting [7]); 26% in test [1] (setting [8]); 98.4% (active) in test [1] (at 50.0 µM); -1% in test [2] (setting [7]); -3% in test [2] (setting [8]); 52.2% in test [2] (at 50.0 µM). In addition, the growth inhibition in test [3] (setting [7]) is -2%; in test [3] (setting [8]) it was 1%; in test [3] (at 50.0 µM), 50.2%; in test [4] (setting [7]), -2%; in test [4] (setting [8]), -1%; in test [4] (at 50.0 µM), 98.6% (active). In addition, the growth inhibition in test [5] (setting [7]) is -2%; in test [5] (setting [8]) it was 1%; in test [5] (at 50.0 µM) it was 50.9%; in test [6] (setting [7]), -2%; in test [6] (setting [8]), 4%; in test [6] (at 50.0 µM) it was 51.9%.

As to `C(=N\Nc1ccc2ccccc2n1)/c1ccccn1`, the growth inhibition in test [1] (setting [7]) is 49%; in test [1] (setting [8]) it was 72% (active); in test [1] (at 50.0 µM) it was 90.7% (active); in test [2] (setting [7]) it was 30%; in test [2] (setting [8]), 78% (active); in test [2] (at 50.0 µM) it was 92.6% (active). Further, the growth inhibition is 46% in test [3] (setting [7]); 85% (active) in test [3] (setting [8]); 93.1% (active) in test [3] (at 50.0 µM); 31% in test [4] (setting [7]); 63% in test [4] (setting [8]); 90.7% (active) in test [4] (at 50.0 µM). Further, the growth inhibition in test [5] (setting [7]) was 44%; in test [5] (setting [8]) it was 81% (active); in test [5] (at 50.0 µM), 92.3% (active); in test [6] (setting [7]) it was 50%; in test [6] (setting [8]), 87% (active); in test [6] (at 50.0 µM), 92.1% (active).

`COc1ccc2c(c1)C(N)=C(c1ccccc1)C2=O`: the growth inhibition in test [1] (setting [7]) is 14%; in test [1] (setting [8]), 15%; in test [1] (at 50.0 µM), 70.2% (active); in test [2] (setting [7]), 16%; in test [2] (setting [8]), 8%; in test [2] (at 50.0 µM), 28.2%. The growth inhibition is 16% in test [3] (setting [7]); 28% in test [3] (setting [8]); 63.1% in test [3] (at 50.0 µM); 17% in test [4] (setting [7]); 10% in test [4] (setting [8]); 0.55% in test [4] (at 50.0 µM). In addition, the growth inhibition is 24% in test [5] (setting [7]); 19% in test [5] (setting [8]); 59.2% in test [5] (at 50.0 µM); 21% in test [6] (setting [7]); 9% in test [6] (setting [8]); -31.8% in test [6] (at 50.0 µM).

`CC(C)(C)CC(C)(C)c1ccc(OCCOCCSC(=N)N)cc1`: the growth inhibition in test [1] (setting [7]) was 5%; in test [1] (setting [8]) it was 99% (active); in test [1] (at 50.0 µM), 46.4%; in test [2] (setting [7]), -3%; in test [2] (setting [8]), 100% (active); in test [2] (at 50.0 µM), 47%. The growth inhibition in test [3] (setting [7]) is 23%; in test [3] (setting [8]) it was 99% (active); in test [3] (at 50.0 µM) it was 40.1%; in test [4] (setting [7]) it was 13%; in test [4] (setting [8]), 99% (active); in test [4] (at 50.0 µM), 99.2% (active). Besides, the growth inhibition in test [5] (setting [7]) was 5%; in test [5] (setting [8]) it was 99% (active); in test [5] (at 50.0 µM), 99.5% (active); in test [6] (setting [7]), 24%; in test [6] (setting [8]), 98% (active); in test [6] (at 50.0 µM), 97.6% (active).
